# Assay results taken from PubChem BioAssay (NCI).
# The panel holds about 83,000 compounds, 20% with a hit somewhere; the sample as a whole holds those more often.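 Values shown are percent growth following 48 h exposure of cells in 96-well plates to a single concentration of compound; below 10 was considered active.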 Values without a mark were called inactive. Calls of active or inactive are those of the source.
# Assays:
# Experiment in all cases: NCI-60 one-dose screen, 48 h (100 = growth as untreated, 0 = no growth, -100 = all killed)
# NCI-H23 lung = test system: NCI-H23 lung
# NCI-H226 lung = test system: NCI-H226 lung
# NCI-H322M lung = conditions: 10 µM unless noted
# HOP-62 NSCLC = test system: HOP-62 NSCLC
# NCI-H460 lung = test system: NCI-H460 lung
# HOP-92 NSCLC = test system: HOP-92 NSCLC
# NCI-H522 lung = test system: NCI-H522 lung
# A549/ATCC NSCLC = test system: A549/ATCC NSCLC
# 786-0 renal = test system: 786-0 renal
# COLO 205 colon = test system: COLO 205 colon
# DU-145 prostate = test system: DU-145 prostate
# K-562 leukemia = test system: K-562 leukemia
# MALME-3M melanoma = test system: MALME-3M melanoma
# MDA-MB-231 breast = test system: MDA-MB-231 breast
# RXF 393 renal = test system: RXF 393 renal
# SF-268 CNS = test system: SF-268 CNS
# SF-295 CNS = test system: SF-295 CNS
# SF-539 CNS = test system: SF-539 CNS
# UACC-257 melanoma = test system: UACC-257 melanoma
# M14 melanoma = test system: M14 melanoma
structure (smiles),measurement,setting,value
Clc1ccc(Nc2nc(Nc3ccc(Cl)cc3)nc(Nc3ccc(-c4cc(-c5cccc(Cl)c5)on4)cc3)n2)cc1,growth,NCI-H23 lung; 10 µM unless noted,88.1%
same,growth,NCI-H226 lung; 10 µM unless noted,99.9%
same,growth,NCI-H322M lung,85.2%
same,growth,HOP-62 NSCLC; 10 µM unless noted,115%
same,growth,NCI-H460 lung; 10 µM unless noted,96.1%
same,growth,HOP-92 NSCLC; 10 µM unless noted,60.4%
same,growth,NCI-H522 lung; 10 µM unless noted,88.5%
same,growth,A549/ATCC NSCLC; 10 µM unless noted,91.3%
same,growth,786-0 renal; 10 µM unless noted,94.6%
same,growth,COLO 205 colon; 10 µM unless noted,90.9%
same,growth,DU-145 prostate; 10 µM unless noted,110%
same,growth,K-562 leukemia; 10 µM unless noted,85.9%
same,growth,MALME-3M melanoma; 10 µM unless noted,128%
same,growth,MDA-MB-231 breast; 10 µM unless noted,81.3%
same,growth,RXF 393 renal; 10 µM unless noted,39.3%
same,growth,SF-268 CNS; 10 µM unless noted,87.7%
same,growth,SF-295 CNS; 10 µM unless noted,102%
same,growth,SF-539 CNS; 10 µM unless noted,102%
same,growth,UACC-257 melanoma; 10 µM unless noted,108%
same,growth,M14 melanoma; 10 µM unless noted,94.8%
COc1cc(CNC(=O)CCCC/C=C/C(C)C)ccc1OCc1cn(-c2ccc([N+](=O)[O-])cc2)nn1,growth,NCI-H23 lung; 10 µM unless noted,83.2%
same,growth,NCI-H226 lung; 10 µM unless noted,89.6%
same,growth,NCI-H322M lung,97.9%
same,growth,HOP-62 NSCLC; 10 µM unless noted,80.9%
same,growth,NCI-H460 lung; 10 µM unless noted,99.8%
same,growth,HOP-92 NSCLC; 10 µM unless noted,90.3%
same,growth,NCI-H522 lung; 10 µM unless noted,78.2%
same,growth,A549/ATCC NSCLC; 10 µM unless noted,84.1%
same,growth,786-0 renal; 10 µM unless noted,93.7%
same,growth,COLO 205 colon; 10 µM unless noted,118%
same,growth,DU-145 prostate; 10 µM unless noted,105%
same,growth,K-562 leukemia; 10 µM unless noted,74.5%
same,growth,MALME-3M melanoma; 10 µM unless noted,98.4%
same,growth,MDA-MB-231 breast; 10 µM unless noted,75.3%
same,growth,RXF 393 renal; 10 µM unless noted,99.7%
same,growth,SF-268 CNS; 10 µM unless noted,86.1%
same,growth,SF-295 CNS; 10 µM unless noted,89%
same,growth,SF-539 CNS; 10 µM unless noted,104%
same,growth,UACC-257 melanoma; 10 µM unless noted,82.6%
same,growth,M14 melanoma; 10 µM unless noted,89.7%
CC(=O)/C=C/c1ccc(N(C)Cc2ccc(C(C)(C)C)cc2)cc1,growth,NCI-H23 lung; 10 µM,75.5%
same,growth,NCI-H23 lung; 100 µM,-10.1% (active)
same,growth,NCI-H226 lung; 10 µM,85.1%
same,growth,NCI-H226 lung; 100 µM,-82.3% (active)
same,growth,NCI-H322M lung,-64.5% [100 µM] (active)
same,growth,HOP-62 NSCLC; 10 µM,97.6%
same,growth,HOP-62 NSCLC; 100 µM,-34.8% (active)
same,growth,NCI-H460 lung; 10 µM,96.9%
same,growth,NCI-H460 lung; 100 µM,-63.7% (active)
same,growth,HOP-92 NSCLC; 10 µM,77.3%
same,growth,HOP-92 NSCLC; 100 µM,-92.6% (active)
same,growth,NCI-H522 lung; 10 µM,77.1%
same,growth,NCI-H522 lung; 100 µM,-76.4% (active)
same,growth,A549/ATCC NSCLC; 10 µM,89.6%
same,growth,A549/ATCC NSCLC; 100 µM,-48.6% (active)
same,growth,786-0 renal; 10 µM,97.3%
same,growth,786-0 renal; 100 µM,-75% (active)
same,growth,COLO 205 colon; 10 µM,113%
same,growth,COLO 205 colon; 100 µM,-72% (active)
same,growth,DU-145 prostate; 10 µM,96.6%
same,growth,DU-145 prostate; 100 µM,0.731% (active)
same,growth,K-562 leukemia; 10 µM,59.5%
same,growth,K-562 leukemia; 100 µM,-12.4% (active)
same,growth,MALME-3M melanoma; 10 µM,89.3%
same,growth,MALME-3M melanoma; 100 µM,-88.1% (active)
same,growth,MDA-MB-231 breast; 10 µM,103%
same,growth,MDA-MB-231 breast; 100 µM,-70.6% (active)
same,growth,RXF 393 renal; 10 µM,106%
same,growth,RXF 393 renal; 100 µM,-90.6% (active)
same,growth,SF-268 CNS; 10 µM,102%
same,growth,SF-268 CNS; 100 µM,-76.8% (active)
same,growth,SF-295 CNS; 10 µM,88.9%
same,growth,SF-295 CNS; 100 µM,-30.4% (active)
same,growth,SF-539 CNS; 10 µM,98.9%
same,growth,SF-539 CNS; 100 µM,-69% (active)
same,growth,UACC-257 melanoma; 10 µM,84.6%
same,growth,UACC-257 melanoma; 100 µM,-76.5% (active)
same,growth,M14 melanoma; 10 µM,79.5%
same,growth,M14 melanoma; 100 µM,-65.3% (active)
O=C(CCCOc1ccc(Br)cc1)Nc1ncc(Cc2ccc(F)cc2)s1,growth,NCI-H23 lung; 10 µM unless noted,86.5%
same,growth,NCI-H226 lung; 10 µM unless noted,88.8%
same,growth,NCI-H322M lung,78.5%
same,growth,HOP-62 NSCLC; 10 µM unless noted,75.3%
same,growth,NCI-H460 lung; 10 µM unless noted,90.4%
same,growth,HOP-92 NSCLC; 10 µM unless noted,58%
same,growth,NCI-H522 lung; 10 µM unless noted,75.1%
same,growth,A549/ATCC NSCLC; 10 µM unless noted,84.8%
same,growth,786-0 renal; 10 µM unless noted,86.3%
same,growth,COLO 205 colon; 10 µM unless noted,63.3%
same,growth,DU-145 prostate; 10 µM unless noted,79.8%
same,growth,K-562 leukemia; 10 µM unless noted,37.1%
same,growth,MALME-3M melanoma; 10 µM unless noted,73.1%
same,growth,MDA-MB-231 breast; 10 µM unless noted,79.5%
same,growth,RXF 393 renal; 10 µM unless noted,69.2%
same,growth,SF-268 CNS; 10 µM unless noted,73%
same,growth,SF-295 CNS; 10 µM unless noted,68.9%
same,growth,SF-539 CNS; 10 µM unless noted,68.3%
same,growth,UACC-257 melanoma; 10 µM unless noted,93.4%
same,growth,M14 melanoma; 10 µM unless noted,51%
CCCCSc1ccc2nc(-c3ccc(OCCCN=C(N)N)cc3)cn2c1,growth,NCI-H23 lung; 10 µM unless noted,63.7%
same,growth,NCI-H226 lung; 10 µM unless noted,72.3%
same,growth,NCI-H322M lung,90.7%
same,growth,HOP-62 NSCLC; 10 µM unless noted,86.4%
same,growth,NCI-H460 lung; 10 µM unless noted,43.7%
same,growth,HOP-92 NSCLC; 10 µM unless noted,43.1%
same,growth,NCI-H522 lung; 10 µM unless noted,53.8%
same,growth,A549/ATCC NSCLC; 10 µM unless noted,83.8%
same,growth,786-0 renal; 10 µM unless noted,39.4%
same,growth,COLO 205 colon; 10 µM unless noted,51.1%
same,growth,DU-145 prostate; 10 µM unless noted,73.4%
same,growth,K-562 leukemia; 10 µM unless noted,32.9%
same,growth,MALME-3M melanoma; 10 µM unless noted,23.2%
same,growth,MDA-MB-231 breast; 10 µM unless noted,51.2%
same,growth,RXF 393 renal; 10 µM unless noted,45.6%
same,growth,SF-268 CNS; 10 µM unless noted,50.9%
same,growth,SF-295 CNS; 10 µM unless noted,52.7%
same,growth,SF-539 CNS; 10 µM unless noted,9.52% (active)
same,growth,UACC-257 melanoma; 10 µM unless noted,85.7%
same,growth,M14 melanoma; 10 µM unless noted,72.5%
COc1ccc(C(=O)/C=C/c2ccc(OCc3ccc(Cl)cc3)cc2)cc1OC,growth,NCI-H23 lung; 10 µM,84.1%
same,growth,NCI-H23 lung; 100 µM,29.2%
same,growth,NCI-H226 lung; 10 µM,87.1%
same,growth,NCI-H226 lung; 100 µM,-7.94% (active)
same,growth,NCI-H322M lung,40.4% [100 µM]
same,growth,HOP-62 NSCLC; 10 µM,104%
same,growth,HOP-62 NSCLC; 100 µM,5.95% (active)
same,growth,NCI-H460 lung; 10 µM,95.3%
same,growth,NCI-H460 lung; 100 µM,6.18% (active)
same,growth,HOP-92 NSCLC; 10 µM,104%
same,growth,HOP-92 NSCLC; 100 µM,12.5%
same,growth,NCI-H522 lung; 10 µM,82.5%
same,growth,NCI-H522 lung; 100 µM,2.45% (active)
same,growth,A549/ATCC NSCLC; 10 µM,85.9%
same,growth,A549/ATCC NSCLC; 100 µM,13.7%
same,growth,786-0 renal; 10 µM,106%
same,growth,786-0 renal; 100 µM,-13.2% (active)
same,growth,COLO 205 colon; 10 µM,117%
same,growth,COLO 205 colon; 100 µM,41.8%
same,growth,DU-145 prostate; 10 µM,95.2%
same,growth,DU-145 prostate; 100 µM,14.9%
same,growth,K-562 leukemia; 10 µM,67.9%
same,growth,K-562 leukemia; 100 µM,52.2%
same,growth,MALME-3M melanoma; 10 µM,110%
same,growth,MALME-3M melanoma; 100 µM,-19.5% (active)
same,growth,MDA-MB-231 breast; 10 µM,110%
same,growth,MDA-MB-231 breast; 100 µM,-22.5% (active)
same,growth,RXF 393 renal; 10 µM,110%
same,growth,RXF 393 renal; 100 µM,-2.05% (active)
same,growth,SF-268 CNS; 10 µM,100%
